# ELG1 repair inh – qHTS screen for small molecules that inhibit ELG1-dependent DNA repair in human embryonic kidney (HEK293T) cells expressing luciferase-tagged ELG1; HEK293T ELG1-luciferase reporter, luminescence, 16 h; DNA damage induced by 5-fluorouridine; Potency, µM (doses to about 46.1 µM), inactives show at the top dose activity change, negative = inhibition, usual class: inhibitors; 330,000 compounds, 2.3% hits; also: potency is read from the fitted curve at half-maximal effect; nearly all actives have a fitted effect of over 55% in size
#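 5-Fluorouridine DNA damage + compound/DMSO, 2,000 cells/well, 16 h, 37 °C/5% CO2. ONE-Glo, 30 min RT, luminescence. Readout = decrease in reporter signal.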
# TSHR antag – Antagonists of the Thyroid Stimulating Hormone Receptor: HTS campaign; activity change, negative = inhibition, % at 11.5 µM; AID 504810, 2011; 330,000 compounds, 0.2% hits; Thyrotropin receptor (Homo sapiens), P16473; TSHR-expressing cells, TSH-stimulated cAMP HTRF, 2 h; hits give low values;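 active = activity change below a set negative limit, meaning inhibition stronger than a set level, cut at about -70% in these data; inconclusive = activity change between two set negative limits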
#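 Competitive HTRF cAMP read-out (cryptate anti-cAMP antibody, cAMP-d2; 30 min, room temperature) in freshly harvested TSHR cells. Compounds added before TSH at EC80 (4nM final), followed by 2 hours' incubation at 37 deg C.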
# RORgamma inh – qHTS for inhibitors of ROR gamma transcriptional activity; Potency, µM (top dose mostly 53.6 µM), for the others: at the top dose activity change, negative = inhibition, usual class: inhibitors; 310,000 compounds, 5.4% hits; Nuclear receptor ROR-gamma (Mus musculus), P51450; Drosophila S2 Gal4-RORgamma UAS-luciferase reporter, 20 h; also: potency is read from the fitted curve at half-maximal effect; nearly all actives have a fitted effect of over 60% in size
# Target sequence (P51450 whole entry, looked up, the tested form may be a part): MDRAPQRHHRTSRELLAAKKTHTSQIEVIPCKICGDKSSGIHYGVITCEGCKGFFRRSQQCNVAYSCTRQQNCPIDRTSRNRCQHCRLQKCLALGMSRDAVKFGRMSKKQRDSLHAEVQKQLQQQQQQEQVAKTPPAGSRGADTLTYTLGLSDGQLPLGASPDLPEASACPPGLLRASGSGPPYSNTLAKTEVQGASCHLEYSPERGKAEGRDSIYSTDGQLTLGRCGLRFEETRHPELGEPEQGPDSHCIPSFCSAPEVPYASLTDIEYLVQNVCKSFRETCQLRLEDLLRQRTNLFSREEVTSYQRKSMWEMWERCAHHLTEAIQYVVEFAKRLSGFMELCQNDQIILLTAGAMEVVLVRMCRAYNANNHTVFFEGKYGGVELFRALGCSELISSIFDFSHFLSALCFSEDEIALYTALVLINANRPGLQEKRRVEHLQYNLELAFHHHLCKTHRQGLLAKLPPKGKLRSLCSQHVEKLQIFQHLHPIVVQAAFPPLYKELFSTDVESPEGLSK
#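 Luciferase reporter read in Schneider cells carrying Gal4-RORγ (mouse) and UAS-Photinus luciferase; cells given compound 1 h before 700 uM copper sulfate induction, then incubated 20 h at ambient temperature.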
# Gal4-VP16 FLuc – VP16 counterscreen qHTS for inhibitors of ROR gamma transcriptional activity; Potency, µM (highest dose often 53.6 µM), for inactives: at the top dose activity, negative = inhibition, hits mostly inhibitors; 310,000 compounds, 3.5% hits; Drosophila S2 Gal4-VP16 UAS-luciferase, luminescence, 20 h; AID 2546, 2010;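 also: Gal4-VP16 expression switched on by copper sulfate through the metallothionein promoter; potency is read from the fitted curve at half-maximal effect; nearly all actives have a fitted effect of over 50% in size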
# B2AR arrestin – qHTS assay of beta-arrestin-biased ligands of beta2-adrenergic receptor. Beta-2 adrenergic receptor (Homo sapiens), P07550. beta-arrestin recruitment to beta2AR, cell-based reporter. Potency, µM (highest dose often 46.1 µM), without a hit: top-dose activation, usual class: activators. 330,000 compounds, 0.02% hits;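 also: potency is read from the fitted curve at half-maximal effect; 0% = DMSO controls and full agonism = EC100 isoproterenol or metaproterenol; nearly all actives have a fitted effect of over 65% in size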
# * hit, by the source's call; ? = inconclusive; . = no result shown; [ ] = dose if it differs, or a comment. Most compounds without a hit are left out; they make up all but 7.5% or so of the library. Unless noted, calls follow the shape of the dose curve; as a rule, active = well fitted curve in the direction sought with a large enough effect; inconclusive = small, poorly fitted or top-dose-only effect, or another doubt; inactive = no such curve, though single readings can be large; an effect the other way counts as inactive or inconclusive. Unless noted, % is scaled to controls: 0 for no effect and ±100 for the full control effect.
SMILES,ELG1 repair inh,TSHR antag,RORgamma inh,Gal4-VP16 FLuc,B2AR arrestin
Cc1ccc(NS(=O)(=O)c2ccc(Cl)c(C(=O)Nc3ccccc3-c3nc4ccccc4[nH]3)c2)cc1C,9.2µM*,-1,?,-9%,0%
COc1ccc(C(=O)N2N=C(c3cccc(OC)c3)CC2(O)C(F)(F)F)cc1 (stereo unspecified),?,15,11µM*,-68%,5%
CNC(=S)N/N=C/c1c(C(=O)OC)cnn1-c1ccc(F)cc1F,?,-3,8.9µM*,?,0%
O=C(Nc1nc2ccccc2[nH]1)Nc1ccccc1F,?,2,?,?,-1%
COc1ccc(N2C(=O)[C@@H]3[C@H](C2=O)[C@H]2C=CC=NN2[C@@H]3C(=O)Nc2ccc(Cl)cc2)cc1,3%,-5,14µM*,?,0%
O=C(c1cccc(F)c1)N1CCC2(CC1)CCN(C(c1ccccc1)c1ccccc1)CC2,.,.,13%,4%,.
COc1ccc(-n2ccn(CC(=O)Nc3ccc(OC)cc3OC)c(=O)c2=O)cc1,1%,6,-1%,0%,3%
CCCC1([C@H](O)C/C=C/[C@H]2[C@H](O)CC(=O)[C@@H]2CCCCCCC(=O)OC)CCC1,.,.,-36%,?,.
O=C(N/N=C/c1c(O)ccc2ccccc12)c1ccc(Br)o1,?,-16,3.2µM*,2.8µM*,-1%
CCC(C)c1ccc(NC(=S)NC(C)C2CCCO2)cc1 (stereo unspecified),?,0,6.3µM*,18µM*,3%
CCSC1(SCC)N=C(N)C2(C#N)C(c3ccc(OC)c(OC)c3OC)C12C#N (stereo unspecified),15µM*,-1,11µM*,2.5µM*,0%
O=C(NCC(=O)N1CCCC(C(F)(F)F)C1)c1ccc2ccccc2c1 (stereo unspecified),28%,-8,.,.,0%
COc1ccc(/C=C/C(=O)c2ccc(O)cc2)cc1,?,-2,2.5µM*,7.1µM*,0%
Cc1cc(C(=O)N/N=C/c2cc(Br)ccc2OC(=O)c2ccccc2Cl)n[nH]1,?,1,14µM*,?,0%
Cc1[nH]n(-c2ccccc2)c(=O)c1-c1cccc(Cl)c1,-3%,25,1%,-7%,-1%
O=C(CCC(=O)Nc1ccccc1)N/N=C/c1ccc2c(c1)OCO2,?,9,15%,2%,0%
CCC(C)(C)n1nnnc1CN1CCN(C(c2ccccc2)c2ccccc2)CC1,21µM*,-3,34%,-13%,0%
O=C1C2=C(S[C@@H]3O[C@H](CO)[C@@H](O)[C@H](O)[C@H]3O2)C(=O)c2ccccc21,.,.,-33%,-15%,.
Fc1ccccc1/C=N/n1c(COc2ccccc2)n[nH]c1=S,-22%,4,6.3µM*,?,4%
CCOC(=O)/C=C1/N(C)c2ccccc2C1(C)C,10%,3,-12%,-4%,-1%
O=C(N/N=C/c1c(O)ccc2ccccc12)c1cccnc1,3.7µM*,4,10µM*,13µM*,-1%
C[C@H](CCC(=O)O)[C@H]1CC[C@@H]2[C@H]3[C@@H](C[C@@H](O)[C@]21C)[C@]1(C)CC[C@H](O)C[C@@H]1C[C@@H]3O,.,.,-6%[10 µM],-3%,.
CCn1c(NCc2ccco2)nc2c1c(=O)n(C)c(=O)n2C,-7%,14,-31%,-2%,0%
CCC(C)C1/C=C\CCCC(=O)N1Cc1ccc(C)cc1 (stereo unspecified),.,.,1%,-5%,.
CCN1C(=O)[C@H]2[C@@H](c3ccc(OC)cc3)N3C(=O)CN(CCOC)C(=O)[C@@]3(C)[C@H]2C1=O,5%,1,-11%,3%,0%
SMILES,ELG1 repair inh,TSHR antag,RORgamma inh,Gal4-VP16 FLuc,B2AR arrestin
CCOC(=O)Cc1csc(NC(=S)NC(=O)c2cccc([N+](=O)[O-])c2)n1,8%,4,11µM*,?,0%
COc1ccccc1CN1CC(C(=O)NCCCc2ccc(F)cc2)CCC1=O (stereo unspecified),10µM*,-19,?,2%,0%
CC(=O)c1ccc(OCCCC(=O)Nc2cc(S(=O)(=O)N(C)C)ccc2C)cc1,-5%,5,26%,-6%,0%
O=C(COC(=O)c1c2c(nc3ccccc13)/C(=C\c1cccs1)CCC2)Nc1ccccc1,15µM*,26,?,?,0%
Fc1c(F)c(F)c(/C=N/NC(=S)Nc2cccnc2)c(F)c1F,?,-19,2.5µM*,3.5µM*,-1%
CC(C)c1nc2ccccc2n1CC(O)COC1CCCCC1 (stereo unspecified),-15%,-4,-31%,-15%,0%
COc1cc(C)cc2oc(=O)c(CC(=O)N3CCN(C(=O)C4COc5ccccc5O4)CC3)c(C)c12 (stereo unspecified),?,-9,20%,21%,0%
COc1ccc(NC(=O)Nc2cccc3c2O[C@H](CN(C)C(=O)Nc2c(C)noc2C)[C@@H](C)CN([C@H](C)CO)C3=O)cc1,?,4,.,.,0%
NC(=O)c1c(-c2ccc(Cl)cc2Cl)csc1NC(=O)Cc1ccccc1,?,-39,?,7.1µM*,0%
COc1ccc(C(=O)NC(=S)N2CCC(C)CC2)cc1,?,23,1.4µM*,4µM*,0%
O=c1c(Cl)c(Cl)cnn1Cc1ccc(F)cc1,?,-20,?,?,0%
O=C(O)c1cc(N=Nc2ccc([N+](=O)[O-])cc2)ccc1O,.,.,-1%,-11%,.
O=C(Nc1cccc(F)c1)N1CCCC2(CCN(C(=O)c3ccncc3)CC2)C1,.,.,13%,4%,.
O=C(COc1ncnc2sccc12)NC1CCS(=O)(=O)C1 (stereo unspecified),-4%,-4,-15%,-4%,-1%
Cc1cccc(C(=O)NC2=NCCS2)c1,?,10,11µM*,-29%,-1%
CC(C)NC(=S)N/N=C/c1ccc2c(c1)OCCO2,?,-9,2.2µM*,?,-2%
CC1=NN(C(=O)c2ccc(Cn3ccc([N+](=O)[O-])n3)cc2)C(O)(C(F)(F)F)C1 (stereo unspecified),-4%,14,10µM*,13µM*,0%
CCOc1ccc(N(C(=O)OC(C)(C)C)C(=O)c2ccc(O[Si](C)(C)C(C)(C)C)cc2)c(I)c1,.,.,-10%,-8%,.
O=C(N/N=C/C=C/c1ccc([N+](=O)[O-])cc1)c1cccs1,-1%,-8,4µM*,?,0%
Fc1ccc(NC(=S)NC2CCN(Cc3ccccc3)CC2)cc1,-10%,-2,?,-8%,0%
CC(=O)c1cc(NC(=O)c2ccccc2)c(=O)oc1C,?,1,11µM*,2.5µM*,0%
CCC(C)c1ccc(C(CC)NC(=O)C2CCCO2)cc1 (stereo unspecified),?,11,?,?,0%

# Compound activity from PubChem BioAssay.
